Bioassay records as filed in PubChem BioAssay.
VP16 counter – Gal4-VP16 reporter inhibition counter-screen; hit rate 3.5% among 310,000; Potency, µM (highest dose often 53.6 µM), inactives show top-dose activity, negative = inhibition, usual class: inhibitors; Drosophila S2 Gal4-VP16 UAS-luciferase, luminescence, 20 h;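 note: Gal4-VP16 expression switched on by copper sulfate through the metallothionein promoter; nearly all actives have a fitted effect of over 50% in size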
TDP1 block – inhibitors of human tyrosyl-DNA phosphodiesterase TDP1. Potency, µM (highest dose often 130 µM), for inactives: top-dose activity change, negative = inhibition, usual class: inhibitors. recombinant TDP1, AlphaScreen DNA substrate cleavage. Q9NUW8. AID 485290. hit rate 0.28% among 350,000; note: nearly all actives have a fitted effect of over 40% in size
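AlphaScreen read-out: signal falls as enzyme removes the 3' tyrosine-FITC from a 5'-biotinylated DNA oligo (15 nM, 5 min, RT). Enzyme was E. coli-made recombinant Tdp1 at 1 nM, exposed to compound for 15 min beforehand; beads 10 ug/ml, 10 min.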
RORgamma inh – inhibitors of mouse ROR gamma transcriptional activity. Potency, µM (doses to about 53.6 µM), for the others: top-dose activity change, negative = inhibition, actives largely listed as inhibitors. hit rate 5.4% among 310,000. AID 2551. P51450. Drosophila S2 Gal4-RORgamma UAS-luciferase reporter, 20 h; note: nearly all actives have a fitted effect of over 60% in size
Target sequence (P51450 whole entry, looked up, the tested form may be a part): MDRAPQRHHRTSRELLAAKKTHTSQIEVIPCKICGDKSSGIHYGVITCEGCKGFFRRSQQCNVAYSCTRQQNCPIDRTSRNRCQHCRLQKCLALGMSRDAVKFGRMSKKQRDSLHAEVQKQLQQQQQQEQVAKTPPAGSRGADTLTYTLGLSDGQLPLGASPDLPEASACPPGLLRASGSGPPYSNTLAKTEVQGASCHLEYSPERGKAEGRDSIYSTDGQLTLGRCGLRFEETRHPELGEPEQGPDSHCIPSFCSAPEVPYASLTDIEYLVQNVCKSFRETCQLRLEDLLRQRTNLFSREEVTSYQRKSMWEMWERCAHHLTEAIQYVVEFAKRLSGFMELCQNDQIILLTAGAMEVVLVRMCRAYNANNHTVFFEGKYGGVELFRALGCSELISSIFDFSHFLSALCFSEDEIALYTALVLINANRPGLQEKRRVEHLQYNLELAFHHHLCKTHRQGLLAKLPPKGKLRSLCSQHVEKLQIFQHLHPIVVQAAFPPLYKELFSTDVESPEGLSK
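Drosophila S2 cells stably expressing Gal4-DBD/mouse RORγ fusion under metallothionein promoter plus UAS-luciferase; compound 1 h, then 700 uM CuSO4 induction for 20 h at ambient temperature; inhibition read as reduced luminescence.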
TDP1 cell noCPT – qHTS for Inhibitors of human tyrosyl-DNA phosphodiesterase 1 (TDP1): qHTS in cells in absence of CPT; DT40 Tdp1-/- hTDP1 cells, no CPT, ATP luminescence, 48 h; Potency, µM (highest dose often 46.2 µM), without a hit: at the highest dose activity change, negative = growth inhibition, hits mostly inhibitors; hit rate 15% among 420,000; AID 686978, 2013; note: nearly all actives have a fitted effect of over 55% in size
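Compound effects on proliferation are scored in DT40 Tdp1-/-;hTDP1 cells in the absence of CPT. ATP levels (CellTiter-Glo luminescence) are recorded after a ≥48 hr, 37 °C incubation.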
DT40 TDP1 CPT – growth inhibition of DT40 Tdp1-/-;hTDP1 cells with camptothecin (screen for TDP1 inhibitors). chicken DT40 Tdp1-/-;hTDP1 cells + 20 nM CPT, ATP luminescence, 48 h. Potency, µM (top dose mostly 46.2 µM), inactives show top-dose activity change, negative = growth inhibition, hits mostly inhibitors. hit rate 12% among 420,000; note: nearly all actives have a fitted effect of over 55% in size
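Cell growth measured by CellTiter-Glo luminescence after a minimum 48 h, 37 C compound exposure with 20 nM CPT in Tdp1-knockout DT40 cells stably expressing hTDP1, seeded 400/well; qHTS titration format.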
* hit, by the source's call; [ ] = dose if it differs, or a comment. Rows were chosen to be rich in hits. Some 19% of all compounds tested hit in one or more screens of this group. Calls come from the whole dose curve; as a rule, active = well fitted curve in the direction sought with a large enough effect; inconclusive = small, poorly fitted or top-dose-only effect, or another doubt; inactive = no such curve, though single readings can be large; an effect the other way counts as inactive or inconclusive. % is set by controls: 0 for no effect and ±100 for the full control effect; potency is the fitted concentration of half-maximal effect.

Cc1cc(C)n(-c2cc(N3CCN(S(=O)(=O)c4ccc5ccccc5c4)CC3)ccc2[N+](=O)[O-])n1 was read as VP16 counter -4.9%, TDP1 block 4.1%, RORgamma inh 24.1%, TDP1 cell noCPT 9.2µM* and DT40 TDP1 CPT inconclusive.
`O=C(CS(=O)(=O)c1ccc(Cl)cc1)Nc1nc2ccc(Br)cc2s1` gave TDP1 block 5.2%, TDP1 cell noCPT 23.1µM* and DT40 TDP1 CPT inconclusive.
Screening O=[N+]([O-])c1ccc(Nc2c3ccccc3nc3ccccc23)cc1 returned VP16 counter -6.5%, TDP1 block 9.9%, RORgamma inh 22.4µM*, TDP1 cell noCPT inconclusive and DT40 TDP1 CPT inconclusive.
For NC1=NCc2ccccc21 the results were VP16 counter 10.8%, TDP1 block 1.6%, RORgamma inh -19.7%, TDP1 cell noCPT -12.4% and DT40 TDP1 CPT inconclusive.
Cc1ccc(C2CCN(C(=S)Nc3cccc(C)c3)C2)cc1 (configuration not stated) was read as VP16 counter -7.0%, TDP1 block 2.7%, RORgamma inh 7.94µM*, TDP1 cell noCPT 18.4µM* and DT40 TDP1 CPT inconclusive.
Cc1cc(C)nc(NC(=O)C(c2ccccc2)c2ccccc2)c1 was read as VP16 counter 13.7%, TDP1 block 4.5%, RORgamma inh 29.7%, TDP1 cell noCPT 14.6µM* and DT40 TDP1 CPT inconclusive.
For O=C(CN1CCCC1)NN=C(c1ccccc1)c1ccccc1 the results were VP16 counter -0.5%, TDP1 block 5.4%, RORgamma inh -14.4%, TDP1 cell noCPT 0.2% and DT40 TDP1 CPT -23.3%.
`CN(C)c1cccc(N(C)C)c1CNC(=O)C(C)(C)C` gave VP16 counter -9.4%, TDP1 block 1.4%, RORgamma inh 5.2%, TDP1 cell noCPT -13.5% and DT40 TDP1 CPT -7.3%.
`COCCN(C(=S)Nc1cccc(C)c1)C(C)c1cccnc1` (configuration not stated) gave VP16 counter -4.2%, TDP1 block 3.4%, RORgamma inh 11.2µM*, TDP1 cell noCPT 0.1% and DT40 TDP1 CPT 3.8%.
For Cc1cccc(NC(=O)c2ccccc2SCc2ccc(F)cc2)n1 the results were TDP1 block -5.6%, TDP1 cell noCPT 14.6µM* and DT40 TDP1 CPT inconclusive.
Screening CCOc1ccc(S(=O)(=O)Nc2ccccc2C(=O)N(C)C2CCN(C)CC2)cc1 returned TDP1 block 0.5%, TDP1 cell noCPT 17.2% and DT40 TDP1 CPT -6.2%.
For Cc1ccsc1/C=N/NC(=O)Cn1nc(C)c([N+](=O)[O-])c1C the results were VP16 counter inconclusive, TDP1 block 0.0%, RORgamma inh inconclusive, TDP1 cell noCPT inconclusive and DT40 TDP1 CPT 4.7%.
O=C(N/N=C/c1cc(Br)cc(Br)c1O)c1cccc(S(=O)(=O)N2CCOCC2)c1 was read as VP16 counter -0.9%, RORgamma inh -22.1%, TDP1 cell noCPT 3.66µM* and DT40 TDP1 CPT 3.66µM*.
For O=[N+]([O-])c1ccc(-c2nc(Nc3ccc(O)cc3)c3ccccc3n2)cc1 the results were VP16 counter -26.3%, RORgamma inh -18.2%, TDP1 cell noCPT -0.7% and DT40 TDP1 CPT -15.1%.
For COc1cccc(OC)c1C(=O)Oc1ccc2c(c1)O/C(=C\c1ccncc1)C2=O the results were VP16 counter inconclusive, TDP1 block 8.5%, RORgamma inh inconclusive, TDP1 cell noCPT 11.6µM* and DT40 TDP1 CPT 18.4µM*.
`Cc1ccc2ncc(C(=O)NCCc3ccc(S(N)(=O)=O)cc3)c(=O)n2c1` gave TDP1 block -4.9%, TDP1 cell noCPT -6.7% and DT40 TDP1 CPT -8.3%.
COc1ccccc1NC(=O)COC(=O)c1oc2ccccc2c1C was read as VP16 counter -4.5%, TDP1 block -4.5%, RORgamma inh -4.4%, TDP1 cell noCPT -0.1% and DT40 TDP1 CPT -25.4%.
O=C(NC(=S)N1CCCC1)c1ccc(Cl)cc1 was read as VP16 counter 14.3%, TDP1 block 3.1%, RORgamma inh 11.4%, TDP1 cell noCPT -22.2% and DT40 TDP1 CPT -17.4%.
COc1ccc(S(=O)(=O)N2CCN(C(=O)c3sccc3-c3ccccc3)CC2)cc1 was read as TDP1 block -10.4%[0.505 µM], TDP1 cell noCPT 20.6µM* and DT40 TDP1 CPT 14.6µM*.
Screening C[C@@H]1COC(=O)[C@H](NC(=O)OCC2c3ccccc3-c3ccccc32)C/C=C\C[C@@H](CC(=O)N[C@@H](CO)Cc2ccccc2)C(=O)N1 returned TDP1 block -2.4%, TDP1 cell noCPT 8.2µM* and DT40 TDP1 CPT 8.2µM*.
O=C1C(=C(O)c2ccccc2)C(=O)c2ccccc21 was read as VP16 counter 1.1%, TDP1 block 5.1%, RORgamma inh inconclusive, TDP1 cell noCPT -13.8% and DT40 TDP1 CPT inconclusive.
For C/C(=C\C(=S)Nc1ccccc1)Nc1ccccc1 the results were VP16 counter inconclusive, TDP1 block 5.3%, RORgamma inh 10µM*, TDP1 cell noCPT 16.4µM* and DT40 TDP1 CPT 14.6µM*.
Screening CC(C(=O)NCc1ccccc1Cl)n1ccc2cc(S(=O)(=O)N3CCCCC3)ccc21 (configuration not stated) returned TDP1 block 5.6%, TDP1 cell noCPT 16.4µM* and DT40 TDP1 CPT 16.4µM*.
COC(=O)CCn1[nH]c(=O)c2ccccc2c1=O was read as VP16 counter 0.4%, TDP1 block 2.2%, RORgamma inh 19.1%, TDP1 cell noCPT -10.6% and DT40 TDP1 CPT 18.7%.
`COc1ccc(C(=O)NC2CCN(Cc3c(F)cccc3Cl)CC2)cc1OC` gave VP16 counter -9.5%, RORgamma inh -2.5%, TDP1 cell noCPT inconclusive and DT40 TDP1 CPT -21.5%.
CN1C(=O)C(C)(C)c2cc(S(=O)(=O)N3CCCC(C(=O)NCc4ccc(F)cc4)C3)ccc21 (configuration not stated) was read as VP16 counter -11.7%, RORgamma inh 7.9%, TDP1 cell noCPT inconclusive and DT40 TDP1 CPT inconclusive.
`Cc1nc2c(OCCC3CCCCC3)cccn2c1N(C)C(=O)CCC1CCCC1` gave TDP1 cell noCPT 16.4µM* and DT40 TDP1 CPT inconclusive.
